Reference: PubChem BioAssay AID1745853 (National Center for Advancing Translational Sciences (NCATS), 2022)
“And” between values parts separate entries of the source, which are not always exact repeats. Identical values can stand only once. Out of some 25,000 compounds screened, about 970 (3.9%) were called active. Inconclusive results (about 8%) are left out. No rule for the calls is given here. What follows is part of a selection rich in actives, with near analogues and random picks from the rest.

Key:
Test in all cases: Primary Screen for Target Class Profiling of Small Molecule Inhibitors of Methyltransferases
[1] = molecular target: Catechol O-methyltransferase (Homo sapiens) (UniProt P21964); settings: purified enzyme, MTase-Glo SAH luminescence; activity change, negative = inhibition: at 40 µM, stronger effect = lower value; outcome: 40 uM
Catechol O-methyltransferase (Homo sapiens), sequence (P21964 whole entry, looked up): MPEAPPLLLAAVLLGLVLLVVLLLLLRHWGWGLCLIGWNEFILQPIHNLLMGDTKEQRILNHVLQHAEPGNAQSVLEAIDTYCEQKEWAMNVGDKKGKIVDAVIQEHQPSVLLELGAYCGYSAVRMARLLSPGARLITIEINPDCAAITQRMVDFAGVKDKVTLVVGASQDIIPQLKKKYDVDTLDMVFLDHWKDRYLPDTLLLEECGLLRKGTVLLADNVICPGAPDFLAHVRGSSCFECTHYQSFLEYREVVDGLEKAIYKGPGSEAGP
Description: (§1) PI: Matthew D. Hall Ph.D. and Quinlin M. Hanson Ph.D.
(§2) National Center for Advancing Translational Sciences (NCATS)
(§3) National Institute of Health (NIH), Rockville, MD
(§4) Target class profiling (TCP) is a chemical biology approach amenable to investigating understudied biological targets. TCP is achieved by developing a generalizable assay platform and applying it to screen a curated set of compound libraries against representative members of a target class. Small molecule methyltransferases (SMMTase) are a subclass of methyltransferase that act on metabolites to modulate signaling pathways, metabolize xenobiotics, or balance the available methyl pool. We screened four curated libraries totaling 27,574 unique compounds against the SMMTases nicotinamide N-methyltransferase (NNMT), phenylethanolamine N-methyltransferase (PNMT), histamine N-methyltransferase (HNMT), glycine N-methyltransferase (GNMT), catechol O-methyltransferase (COMT), and guanidinoacetate N-methyltransferase (GAMT). The data generated by this TCP can be leveraged for informed tool molecule development. For example, in the associated publication we identified a chemotype of HNMT-selective inhibitors. Additionally, we identified a putative SMMTase-selective inhibitor with potential as a tool molecule for studying broader methyltransferase biology.
(§5) High-through put screening assays were developed at the National Center for Advancing Translational Science (NCATS) for the enzymes NNMT, PNMT, HNMT, GNMT, COMT, and GAMT. Enzymatic activity was measured as a function of SAM cofactor conversion using the MTase Glo kit (Promega) for all enzymes. All assays were performed in 1536-well format with substrates and SAM concentrations at KM values. Enzyme concentration and assay timing were optimized for 10-20% SAM conversion. Initial screening of 27,574 compounds was done as single-point assays using the highest compound concentration (40 uM). […] These compounds were replated in 11-point dose response and assayed against NNMT, PNMT, HNMT, GNMT, COMT, GAMT, and a counter-assay. The IC50 and efficacy (maximal response) values were determined for each dose-response curve. These values are also accounted for in the area under the curve (AUC) values.
(§6) PROTOCOL TABLE (as described by Inglese J, Shamu CE and Guy RK. 2007)
(§7) SEQUENCE No. (e.g., 1, 2, 3, etc.); […] (e.g., Cells, Incubation, Reagent, etc.); VALUE; DESCRIPTION.
(§8) 1; Reagent; 2 uL; SMMTase Enzyme (2x) in reaction buffer, columns 1- 48.
(§9) 2; Reagent; 1 uL; SAM (4x) in reaction buffer, columns 1-48.
(§10) 3; Controls; 23 nL; DMSO in column 4; sinefungin in DMSO (0 uM - 40 uM) in 7-point 1:2 dilution series (n = 2) in column 2.
(§11) 4; Compounds; 23 nL; Columns 5-48.
(§12) 5; Reagent; 1 uL; Substrate (4x) in reaction buffer, columns 2-48.
(§13) 6; Time; 20-30 min; Incubation.
(§14) 7; Reagent; 1 uL; MTase-Glo reagent (5X), columns 1-48.
(§15) 8; Time; 30 min; Incubation.
(§16) 9; Reagent; 5 uL; MTase-Glo Detection reagent, columns 1-48.
(§17) 10; Time; 30 min; Incubation, luminescence evolution.
(§18) 11; Detection; Luminescence; ViewLux uHTS Microplate Imager (PerkinElmer).
(§19) NOTES (numbers refer to Sequence numbers above)
(§20) 1, 2, 5. White Medium Binding Greiner 1536-well plates (Cat #789175-F, Greiner Bio-One, Monroe, NC); Reaction buffer: 50 mM Tris, pH 8.0, 3 mM MgCl2, 1 mM EDTA, 50 mM NaCl, 1 mM DTT, and 0.1 mg/mL BSA. Evaporation was prevented by covering assay plates with metal lids containing holes to allow gas diffusion.
(§21) 1. Six SMMTase were profiled: HNMT, GNMT, PNMT, COMT, NNMT, GAMT
(§22) 5. The corresponding substrate was used for each enzyme: HNMT - 5.3 uM Histamine; GNMT - >500 uM Glycine; PNMT - 16.2 uM Norephinephrine; COMT - 13.7 uM Norephinephrine; NNMT - 3.8 uM Nicotinamide; GAMT - 2.5 uM Guanidinoacetate.6, 8, 10. Room temperature
(§23) 6. Final reaction conditions: 10 nM COMT, 5 uM SAM, 15 uM norepinephrine, 50 mM Tris, pH 8.0, 3 mM MgCl2, 1 mM EDTA, 50 mM NaCl, 1 mM DTT, and 0.1 mg/mL BSA; refer to tables 2 and S1 for specific timing.
8. […]

[2] = molecular target: Glycine N-methyltransferase (Homo sapiens) (UniProt Q14749); settings: purified enzyme, MTase-Glo SAH luminescence; measured here: GNMT inhibition; at 40 µM; stronger effect = lower value
Glycine N-methyltransferase (Homo sapiens), sequence (Q14749 whole entry, looked up): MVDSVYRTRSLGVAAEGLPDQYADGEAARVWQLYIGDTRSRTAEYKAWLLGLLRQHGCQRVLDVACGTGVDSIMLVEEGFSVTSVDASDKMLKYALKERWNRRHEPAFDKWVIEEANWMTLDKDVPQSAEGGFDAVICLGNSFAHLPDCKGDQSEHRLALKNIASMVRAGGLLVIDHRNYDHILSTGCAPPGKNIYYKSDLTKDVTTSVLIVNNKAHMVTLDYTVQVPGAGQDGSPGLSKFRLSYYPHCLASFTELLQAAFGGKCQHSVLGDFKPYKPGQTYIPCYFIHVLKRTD
Description: as §1, §2, §3, §4, §5, §6, §7, §8, §9, §10, §11, §12, §13, §14, §15, §16, §17, §18, §19, §20, §21, §22, §23
8. […]

[3] = molecular target: Guanidinoacetate N-methyltransferase (Homo sapiens) (UniProt Q14353); settings: purified enzyme, MTase-Glo SAH luminescence; measured here: GAMT inhibition; at 40 µM; stronger effect = lower value
Description: as §1, §2, §3, §4, §5, §6, §7, §8, §9, §10, §11, §12, §13, §14, §15, §16, §17, §18, §19, §20, §21, §22, §23
8. […]

[4] = molecular target: Histamine N-methyltransferase (Homo sapiens) (UniProt P50135); settings: purified enzyme, MTase-Glo SAH luminescence; measured here: HNMT inhibition; at 40 µM; stronger effect = lower value
Histamine N-methyltransferase (Homo sapiens), sequence (P50135 whole entry, looked up): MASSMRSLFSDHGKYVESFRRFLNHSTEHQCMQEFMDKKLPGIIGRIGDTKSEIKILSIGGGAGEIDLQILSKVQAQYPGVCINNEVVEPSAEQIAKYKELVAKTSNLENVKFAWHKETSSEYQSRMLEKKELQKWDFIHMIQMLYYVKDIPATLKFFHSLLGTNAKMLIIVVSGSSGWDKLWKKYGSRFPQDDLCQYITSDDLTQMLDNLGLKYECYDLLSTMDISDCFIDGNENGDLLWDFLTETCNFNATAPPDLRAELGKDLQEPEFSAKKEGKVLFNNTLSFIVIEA
Description: as §1, §2, §3, §4, §5, §6, §7, §8, §9, §10, §11, §12, §13, §14, §15, §16, §17, §18, §19, §20, §21, §22, §23
8. […]

[5] = molecular target: Nicotinamide N-methyltransferase (Homo sapiens) (UniProt P40261); settings: purified enzyme, MTase-Glo SAH luminescence; measured here: NNMT inhibition; at 40 µM; stronger effect = lower value
Nicotinamide N-methyltransferase (Homo sapiens), sequence (P40261 whole entry, looked up): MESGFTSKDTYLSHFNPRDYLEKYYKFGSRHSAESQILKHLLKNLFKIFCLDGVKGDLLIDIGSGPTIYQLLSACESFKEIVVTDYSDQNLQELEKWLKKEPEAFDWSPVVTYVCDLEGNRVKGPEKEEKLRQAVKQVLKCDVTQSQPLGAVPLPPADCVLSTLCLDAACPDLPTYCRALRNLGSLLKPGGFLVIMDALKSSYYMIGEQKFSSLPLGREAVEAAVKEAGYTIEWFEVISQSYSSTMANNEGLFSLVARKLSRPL
Description: as §1, §2, §3, §4, §5, §6, §7, §8, §9, §10, §11, §12, §13, §14, §15, §16, §17, §18, §19, §20, §21, §22, §23
8. […]

[6] = molecular target: Phenylethanolamine N-methyltransferase (Homo sapiens) (UniProt P11086); settings: purified enzyme, MTase-Glo SAH luminescence; measured here: PNMT inhibition; at 40 µM; stronger effect = lower value
Phenylethanolamine N-methyltransferase (Homo sapiens), sequence (P11086 whole entry, looked up): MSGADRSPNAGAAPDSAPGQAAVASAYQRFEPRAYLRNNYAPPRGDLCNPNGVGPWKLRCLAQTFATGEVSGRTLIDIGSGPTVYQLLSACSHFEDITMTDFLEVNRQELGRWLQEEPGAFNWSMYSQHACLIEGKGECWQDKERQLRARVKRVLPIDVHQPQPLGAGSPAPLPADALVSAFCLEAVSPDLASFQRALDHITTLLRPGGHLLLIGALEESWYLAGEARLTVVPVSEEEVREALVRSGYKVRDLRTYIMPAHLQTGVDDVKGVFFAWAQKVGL
Description: as §1, §2, §3, §4, §5, §6, §7, §8, §9, §10, §11, §12, §13, §14, §15, §16, §17, §18, §19, §20, §21, §22, §23
8. […]
% is scaled to controls: 0 for no effect and ±100 for the full control effect.

SMILES	activity change, negative = inhibition [1]	activity change, negative = inhibition [2]	activity change, negative = inhibition [3] [%]	activity change, negative = inhibition [4]	activity change, negative = inhibition [5]	activity change, negative = inhibition [6]
CCCS(=O)(=O)NCC1Cn2cccc2C(=O)N1CCOC (configuration not stated)	2.41% (inactive)	0.792%	-0.491	0.026%	-3.41%	0.672%
O=C(O)C1=NOC2CN([S+](=O)([O-])c3cc(C(F)(F)F)cc(C(F)(F)F)c3)CC12 (configuration not stated)	0.473% (inactive)	0.245%	-0.074	1.51%	-7.33%	-0.67%
COc1ccc(CN2C(=O)c3cc4sccc4n3CC2(C)C(=O)NC2CCCCC2)cc1 (configuration not stated)	-1.71% (inactive)	-4.01%	4.64	0.743%	0.231%	-2.93%
COc1ccc(OC)c(CNC(=O)CCn2ccc3cc(S(=O)(=O)N4CCCCC4)ccc32)c1	-2.28% (inactive)	-4.44%	0.679	-7.33%	-15%	-3.87%
O=C(CCc1nnc2n(Cc3ccc(Cl)cc3)c(=O)c3ccccc3n12)N1CCN(Cc2ccccc2)CC1	-0.522% (inactive)	-14.1%	0.869	-6.5%	-18.2%	-7.88%
O=C(N[C@@H]1CN(c2ccncn2)C[C@H]1CO)C1CCCC1	-2.82% (inactive)	-3.56%	-4.46	-1.77%	-6.98%	-3.66%
COC1CCN(CC2CCCCCN2C(=O)NCc2ccc(F)cc2)CC1 (configuration not stated)	0.269% (inactive)	-0.541%	-1.47	0.992%	0.892%	-1.43%
O=C1N2CCCC2CN1C1CCN(Cc2ccsc2)CC1 (configuration not stated)	3.52% (inactive)	-1.71%	0.192	0.939%	-3.94%	6.61%
C[C@@H]1CC[C@]2(C(=O)O[C@@H]3O[C@H](CO)[C@@H](O)[C@H](O)[C@H]3O)CC[C@]3(C)C(=CCC4[C@@]5(C)C[C@@H](O)[C@H](O)[C@](C)(C(=O)O)C5CC[C@]43C)[C@@H]2[C@]1(C)O (some centres not stated)	4.37% (inactive)	6.36%	4.44	15.1%	-9.25%	7.5%
Cc1cc(Nc2cc(CN3CCOCC3)c3nc(C)c(Cc4ccc(Cl)cc4F)n3n2)n[nH]1	-59.4% (active) and -59.9% (active)	-74.4% and -69.1%	-49	-62.1% and -80.8%	-98.7% and -69.4%	-114% and -64.4%
CN(C)[C@@H]1C(=O)C(C(N)=O)=C(O)[C@@]2(O)C(=O)C3=C(O)c4c(O)ccc(Cl)c4[C@@H](O)[C@H]3C[C@@H]12	-74.5% (active)	-24.2%	6.87	3.22%	-8.53%	-5.78%
Cn1ccc(Nc2cc3c(cn2)CN(CCc2ccccc2)CCN3)n1	-9.44% (active)	-10.2%	-12.2	-92.8%	-17.5%	-56.1%
